Experiment [1] can be described thus: qHTS for differential inhibitors of proliferation of Plasmodium falciparum line W2 (AID 1883).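 Further: parasites grown with compound for 72 h before lysis and staining.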 Further: potency means the concentration at half of the fitted maximal effect. The conditions noted are these: Potency: Plasmodium falciparum W2 proliferation inhibition.
Experiment [2] can be described thus: qHTS for differential inhibitors of proliferation of Plasmodium falciparum line HB3 (AID 1886).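 Further: parasites grown with compound for 72 h before SYBR Green readout.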 Further: potency means the concentration at half of the fitted maximal effect. The conditions noted are these: Potency: Plasmodium falciparum HB3 proliferation inhibition.
Experiment [3] concerns the target RecQ-like DNA helicase BLM (Homo sapiens) (UniProt P54132). Nature of the experiment: qHTS Validation Assay for Inhibitors of Bloom's syndrome helicase (BLM) (AID 2364). The procedure, abridged:
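50 nM BLM preincubated 15 min at room temperature with compound in pH 8.0 Tris buffer containing 2.5 ug/ml poly(dI-dC); started with 200 nM TAMRA/BHQ-2 forked duplex and 2 mM ATP (final). Unwinding read as TAMRA fluorescence increase, two reads 2 h apart.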

The nature of experiment [4]: High Content Imaging Cell-Based qHTS for Inhibitors of the mTORC1 Signaling Pathway in MEF (Tsc2-/-, p53-/-) Cells (AID 2666).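 Further: percent of cells scored positive for phospho-rpS6 Ser235/236 immunostaining by imaging.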 The procedure, abridged:
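MEF Tsc2-/- p53-/- (empty vector), DMEM/10% FBS; cpd 24 h 37 °C; PFA fix, Alexa-488 p-rpS6 S235/236 Ab, Hoechst; imaged; rapamycin-defined inhibition; % positive cells/well.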

Experiment [5] in a line: High Content Imaging Cell-Based qHTS for Inhibitors of the mTORC1 Signaling Pathway in MEF Cells (AID 2667). Further: potency means the concentration at half of the fitted maximal effect. The procedure, abridged:
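Read-out is the share of phospho-rpS6-positive cells per well, from Hoechst-normalized Alexa-488 Ser235/236 staining imaged on IN Cell. Cells: WT Tsc2-expressing Tsc2-/-, p53-/- MEFs exposed to compound for 24 hrs.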

Experiment [6] is described as follows: Validation screen for small molecules that induce DNA re-replication in MCF 10A normal breast cells (AID 463097). Further: nearly all actives have a fitted effect of over 60% in size. Further: potency means the concentration at half of the fitted maximal effect. The procedure, abridged:
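Readout: Hoechst nuclear fluorescence intensity, 405 ex / 500-530 em, by scanning plate imager; re-replication scored as increase in nuclei with elevated DNA content. Cells exposed to compound 48 hr, 37 C, 5% CO2 beforehand.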

The target in experiment [7] is Ubiquitin carboxyl-terminal hydrolase 2 (Homo sapiens) (UniProt O75604). Nature of the experiment: qHTS Validation Assay for Inhibitors of Ubiquitin-specific Protease USP2a Using CHOP2 as the Reporter (AID 463106). The procedure, abridged: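 Fluorescence read-out at Ex 485nm/Em 531nm after 60min RT, following addition of 25nM Ub-CHOP2 plus 25nM reporter substrate to USP2 core (10nM) pretreated 30min with compound. Data normalized to NEM full inhibition; concentration-response curves fitted.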

Experiment [8] concerns the target DNA polymerase III PolC-type (Bacillus subtilis (strain 168)) (UniProt P13267). Nature of the experiment: qHTS Validation Assay for the Inhibitors of DNA Replication in Gram-Positive Bacteria (AID 485295).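 Further: PicoGreen fluorescence of double-stranded DNA made on primed circular M13 template; series mostly up to about 57 µM.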 The procedure, abridged: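 Reconstituted B. subtilis holoenzyme (Pol III, beta clamp, SSB, primase) was preincubated with compound at room temperature, then given single-stranded circular M13Gori plus dNTPs and NTPs. EDTA-containing PicoGreen stopped the reaction, and dsDNA product was read by fluorescence.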

In experiment [9] the target is Tumor susceptibility gene 101 protein (Homo sapiens) (UniProt Q99816). Nature of the experiment: qHTS Validation Assay for Iinhibitors of HIV-1 Budding by Blocking the Interaction of PTAP/TSG101 (AID 485342; calls by dose curve). The procedure, abridged: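 Tsg101 binding domain (10 uM final) in pH 7.5 HEPES/NaCl/Tween 20/EDTA/TCEP buffer was mixed with pin-transferred compounds, then FITC-labeled PTAP peptide (50 nM final) was added; after 20 min at r.t., fluorescence polarization was read.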

For experiment [10], the target named is Beta-2 adrenergic receptor (Homo sapiens) (UniProt P07550). The experiment can be described thus: qHTS validation assay of beta-arrestin-biased ligands of beta2-adrenergic receptor (AID 485366). The procedure, abridged: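 qHTS, Tango cells, 1500 cells/well, DMEM + 1% FBS. Cpd 18 hr at 37 degrees C. Luciferin/ATP/CoA detection mix, 15 min RT, luminescence read. %Activity from corrected signal; CRC fit, curve class.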

Experiment [11] addresses ATP-dependent DNA helicase Q1 (Homo sapiens) (UniProt P46063). Nature of the experiment: qHTS Validation Assay for Inhibitors of RecQ-Like Dna Helicase 1 (RECQ1) (AID 2353). The procedure, abridged: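 RECQ1T1 50 nM; forked duplex (20 bp + 30-nt ss tails) 200 nM, ATP 2 mM final; pH 8.0, 2 mM MgCl2, 2.5 ug/ml poly(dI-dC); 15 min compound preincubation; discontinuous kinetic read over 2 h at RT.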

The nature of experiment [12]: Cytometric Cell-Based qHTS for Inhibitors of the mTORC1 Signaling Pathway in MEF (Tsc2-/-, p53-/-) Cells (AID 2660).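 Further: percent of cells above a phospho-rpS6 to PI ratio cutoff in each well; series mostly up to about 38 µM.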 The procedure, abridged:
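Tsc2-/-, p53-/- MEFs (empty vector) exposed to compound 24 h at 37 C, fixed, stained with Alexa-488 anti-phospho-rpS6 Ser235/236 and propidium iodide. Acumen laser scanning; phospho-S6/PI ratio thresholded against 7.5 nM rapamycin, reported as % positive cells.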

Experiment [13] is described as follows: Cytometry Cell-Based qHTS for Inhibitors of the mTORC1 Signaling Pathway in MEF cells (AID 2668).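 Further: Tsc2-/- p53-/- mouse embryonic fibroblasts stably re-expressing wild-type Tsc2; percent cells positive for phospho-rpS6 Ser235/236 relative to propidium iodide stain; series mostly up to about 38 µM.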 The procedure, abridged:
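WT MEFs (Tsc2-/-, p53-/- stably re-expressing WT Tsc2) in DMEM + 10% FBS received compounds 24 hrs after plating, for 24 hrs at 37 degree Celsius. Fixed cells stained with Alexa-488 anti-phospho-rpS6 Ser235/236 and propidium iodide; laser-scanning cytometry read-out.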

A short description of experiment [14]: qHTS Assay for Modulators of Human Peripheral Myelin Protein 22 (PMP22) Expression/Activity (AID 1967; active means well fitted curve in the direction sought with a large enough effect in the signal ratio; the % refers to the signal ratio). The procedure, abridged: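 MSC80 mouse Schwann cells stably carrying Pmp22 promoter–green click beetle luciferase plus EF-alpha–red luciferase control were dosed for 24h at 37 °C. Dual-colour luminescence was filter-overlap corrected; %Activity came from green/red ratio versus untreated cells.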

In experiment [15] the target is Ferritin light chain (Equus caballus) (UniProt P02791). The experiment can be described thus: qHTS Validation Assay for Identification of Novel General Anesthetics (AID 2323). Further: series mostly up to about 77 µM. The procedure, abridged:
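Competitive displacement of profluorescent 1-aminoanthracene (1-AMA, 50% saturated solution in PBS) from 10 uM horse-spleen apoferritin. Compounds incubated 10 min at room temperature; fluorescence read at 380 nm excitation/535 nm emission, normalized to free 1-AMA and complex, fitted with four-parameter Hill equation.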

Experiment [16] in a line: qHTS Validation Assay to Find Inhibitors of Chronic Active B-Cell Receptor Signaling (AID 485345; active means well fitted curve in the direction sought with a large enough effect in the main read-out, with a control signal flat, not every such curve was filed as active). The procedure, abridged:
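TMD8 ABC-DLBCL cells stably carrying doxycycline-inducible IkappaBalpha–green luciferase fusion plus unfused red luciferase; compounds 46 uM to 3 nM, 4 h at 37C with doxycycline. Corrected green/red luminescence ratio normalized to 10 uM MG-132 and basal cell wells; curves fitted.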

The source of these data is PubChem BioAssay (NCATS).

Results filed as inconclusive are left out. The source made the active and inactive calls. Unless noted, the call rests on the fitted dose curve; in most records, active means well fitted curve in the direction sought with a large enough effect; inconclusive means small, poorly fitted or top-dose-only effect, or another doubt; inactive means no such curve, though single readings can be large; an effect the other way counts as inactive or inconclusive.

Chain of Beta-2 adrenergic receptor (Homo sapiens) (P07550 whole entry, looked up): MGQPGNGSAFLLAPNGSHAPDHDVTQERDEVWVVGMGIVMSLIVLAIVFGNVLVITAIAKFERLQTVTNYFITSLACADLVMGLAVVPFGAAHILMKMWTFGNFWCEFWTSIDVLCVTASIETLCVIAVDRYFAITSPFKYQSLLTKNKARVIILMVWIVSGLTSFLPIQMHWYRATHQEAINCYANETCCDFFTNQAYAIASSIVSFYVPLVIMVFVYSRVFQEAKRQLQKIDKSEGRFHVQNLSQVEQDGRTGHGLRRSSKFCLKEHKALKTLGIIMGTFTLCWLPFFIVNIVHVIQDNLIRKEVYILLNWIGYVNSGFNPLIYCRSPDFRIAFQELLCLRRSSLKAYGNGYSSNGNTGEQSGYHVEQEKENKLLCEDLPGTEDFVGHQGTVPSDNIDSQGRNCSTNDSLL
Chain of Tumor susceptibility gene 101 protein (Homo sapiens) (Q99816 whole entry, looked up, the tested form may be a part): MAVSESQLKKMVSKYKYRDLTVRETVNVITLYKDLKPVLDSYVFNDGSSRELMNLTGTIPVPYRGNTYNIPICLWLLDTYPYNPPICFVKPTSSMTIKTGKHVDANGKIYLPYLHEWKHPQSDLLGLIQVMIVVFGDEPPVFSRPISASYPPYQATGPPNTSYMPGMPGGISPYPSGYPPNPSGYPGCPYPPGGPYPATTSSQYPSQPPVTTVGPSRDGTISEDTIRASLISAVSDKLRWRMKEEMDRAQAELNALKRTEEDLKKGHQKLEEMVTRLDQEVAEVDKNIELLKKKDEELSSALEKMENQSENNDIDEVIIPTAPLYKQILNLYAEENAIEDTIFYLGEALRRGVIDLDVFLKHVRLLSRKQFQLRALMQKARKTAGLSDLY
Chain of RecQ-like DNA helicase BLM (Homo sapiens) (P54132 whole entry, looked up): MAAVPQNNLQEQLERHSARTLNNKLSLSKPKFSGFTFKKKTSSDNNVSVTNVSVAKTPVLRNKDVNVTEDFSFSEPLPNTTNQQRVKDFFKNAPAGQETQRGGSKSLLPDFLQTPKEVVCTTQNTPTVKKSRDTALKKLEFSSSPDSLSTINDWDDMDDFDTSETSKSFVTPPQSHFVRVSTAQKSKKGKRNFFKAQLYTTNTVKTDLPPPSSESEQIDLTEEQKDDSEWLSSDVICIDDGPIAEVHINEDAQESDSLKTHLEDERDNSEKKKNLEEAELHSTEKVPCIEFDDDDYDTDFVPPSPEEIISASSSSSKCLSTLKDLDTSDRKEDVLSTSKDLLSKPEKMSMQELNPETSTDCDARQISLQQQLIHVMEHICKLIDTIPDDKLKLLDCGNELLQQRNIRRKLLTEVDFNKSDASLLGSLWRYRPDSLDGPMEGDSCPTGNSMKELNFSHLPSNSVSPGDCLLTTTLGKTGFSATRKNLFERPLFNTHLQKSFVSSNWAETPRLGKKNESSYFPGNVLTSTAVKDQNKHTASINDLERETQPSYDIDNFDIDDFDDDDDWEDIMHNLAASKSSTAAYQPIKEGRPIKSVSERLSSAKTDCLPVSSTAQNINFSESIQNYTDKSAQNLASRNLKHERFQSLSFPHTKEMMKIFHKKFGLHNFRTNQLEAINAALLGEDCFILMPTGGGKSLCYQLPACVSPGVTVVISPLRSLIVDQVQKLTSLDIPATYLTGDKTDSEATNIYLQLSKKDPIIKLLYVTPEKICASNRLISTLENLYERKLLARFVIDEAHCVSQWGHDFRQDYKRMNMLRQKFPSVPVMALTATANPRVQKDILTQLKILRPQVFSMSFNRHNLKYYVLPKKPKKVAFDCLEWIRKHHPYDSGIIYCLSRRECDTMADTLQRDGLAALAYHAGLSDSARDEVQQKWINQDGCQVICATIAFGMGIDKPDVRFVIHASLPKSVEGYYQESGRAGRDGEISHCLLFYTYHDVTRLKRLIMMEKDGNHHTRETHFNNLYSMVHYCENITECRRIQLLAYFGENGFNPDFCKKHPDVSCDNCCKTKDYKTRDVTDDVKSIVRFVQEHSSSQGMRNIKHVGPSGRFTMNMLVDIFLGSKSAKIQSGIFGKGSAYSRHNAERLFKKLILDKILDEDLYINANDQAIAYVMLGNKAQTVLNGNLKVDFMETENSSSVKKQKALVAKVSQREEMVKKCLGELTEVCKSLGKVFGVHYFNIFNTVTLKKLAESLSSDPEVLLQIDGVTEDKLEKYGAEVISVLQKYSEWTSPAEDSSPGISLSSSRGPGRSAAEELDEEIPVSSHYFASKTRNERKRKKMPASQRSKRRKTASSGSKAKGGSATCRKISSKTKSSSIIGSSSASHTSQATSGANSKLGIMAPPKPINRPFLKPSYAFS
Chain of Ubiquitin carboxyl-terminal hydrolase 2 (Homo sapiens) (O75604 whole entry, looked up): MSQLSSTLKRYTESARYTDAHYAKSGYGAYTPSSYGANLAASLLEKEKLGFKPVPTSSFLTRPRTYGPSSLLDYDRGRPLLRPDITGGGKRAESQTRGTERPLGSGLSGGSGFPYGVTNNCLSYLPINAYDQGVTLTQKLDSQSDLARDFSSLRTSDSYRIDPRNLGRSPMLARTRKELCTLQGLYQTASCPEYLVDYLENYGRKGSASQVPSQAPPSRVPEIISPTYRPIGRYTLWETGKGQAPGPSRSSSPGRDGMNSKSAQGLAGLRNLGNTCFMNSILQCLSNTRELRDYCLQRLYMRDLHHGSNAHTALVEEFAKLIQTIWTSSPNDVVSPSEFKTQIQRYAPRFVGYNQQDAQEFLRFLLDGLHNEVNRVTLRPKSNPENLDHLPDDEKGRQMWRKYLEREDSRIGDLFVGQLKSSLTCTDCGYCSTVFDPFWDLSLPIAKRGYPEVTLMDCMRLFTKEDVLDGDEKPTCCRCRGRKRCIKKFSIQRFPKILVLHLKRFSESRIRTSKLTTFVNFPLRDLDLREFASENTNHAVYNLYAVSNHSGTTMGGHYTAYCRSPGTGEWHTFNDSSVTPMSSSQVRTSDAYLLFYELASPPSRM
Chain of Ferritin light chain (Equus caballus) (P02791 2-175 limits assumed): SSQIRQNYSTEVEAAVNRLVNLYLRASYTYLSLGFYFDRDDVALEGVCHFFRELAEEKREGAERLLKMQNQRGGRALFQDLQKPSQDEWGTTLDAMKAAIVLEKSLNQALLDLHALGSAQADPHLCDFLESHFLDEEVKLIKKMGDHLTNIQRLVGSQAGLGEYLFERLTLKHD
Chain of DNA polymerase III PolC-type (Bacillus subtilis (strain 168)) (P13267 whole entry, looked up): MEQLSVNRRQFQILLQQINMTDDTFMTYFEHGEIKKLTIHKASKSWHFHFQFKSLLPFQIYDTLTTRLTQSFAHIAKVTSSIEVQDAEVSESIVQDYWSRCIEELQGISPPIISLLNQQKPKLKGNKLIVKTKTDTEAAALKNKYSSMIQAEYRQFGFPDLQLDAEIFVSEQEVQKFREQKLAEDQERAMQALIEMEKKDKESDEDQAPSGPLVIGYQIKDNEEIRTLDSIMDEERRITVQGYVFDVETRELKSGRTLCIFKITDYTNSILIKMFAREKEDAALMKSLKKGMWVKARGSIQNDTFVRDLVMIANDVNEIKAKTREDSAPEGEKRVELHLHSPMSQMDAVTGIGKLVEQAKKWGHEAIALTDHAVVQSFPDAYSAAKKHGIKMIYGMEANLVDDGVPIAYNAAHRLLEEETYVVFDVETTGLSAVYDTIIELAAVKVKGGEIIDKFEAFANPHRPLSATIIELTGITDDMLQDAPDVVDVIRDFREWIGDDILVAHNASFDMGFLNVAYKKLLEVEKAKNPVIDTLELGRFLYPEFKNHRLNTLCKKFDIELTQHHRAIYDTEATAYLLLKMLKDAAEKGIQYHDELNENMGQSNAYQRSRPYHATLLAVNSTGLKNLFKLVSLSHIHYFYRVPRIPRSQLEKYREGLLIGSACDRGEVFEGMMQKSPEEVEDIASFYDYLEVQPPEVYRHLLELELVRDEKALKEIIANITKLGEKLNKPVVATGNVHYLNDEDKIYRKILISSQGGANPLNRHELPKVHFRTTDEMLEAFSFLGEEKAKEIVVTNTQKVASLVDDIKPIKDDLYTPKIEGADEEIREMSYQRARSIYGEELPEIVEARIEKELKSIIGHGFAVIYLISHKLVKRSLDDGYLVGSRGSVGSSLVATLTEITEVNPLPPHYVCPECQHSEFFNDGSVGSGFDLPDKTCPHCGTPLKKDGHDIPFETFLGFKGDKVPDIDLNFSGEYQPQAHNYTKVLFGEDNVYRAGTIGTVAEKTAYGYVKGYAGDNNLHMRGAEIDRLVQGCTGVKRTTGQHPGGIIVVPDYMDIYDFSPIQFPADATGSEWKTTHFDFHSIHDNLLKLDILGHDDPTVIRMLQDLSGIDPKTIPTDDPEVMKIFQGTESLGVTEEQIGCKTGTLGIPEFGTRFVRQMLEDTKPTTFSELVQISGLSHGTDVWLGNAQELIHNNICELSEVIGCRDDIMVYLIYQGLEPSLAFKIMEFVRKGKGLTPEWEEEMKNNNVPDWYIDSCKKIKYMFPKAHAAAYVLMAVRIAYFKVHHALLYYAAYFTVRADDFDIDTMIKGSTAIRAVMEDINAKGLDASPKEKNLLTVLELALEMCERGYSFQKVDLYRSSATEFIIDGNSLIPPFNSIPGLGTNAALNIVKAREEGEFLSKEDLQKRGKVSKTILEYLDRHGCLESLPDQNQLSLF

Regarding `C=C1C(=O)O[C@@H]2[C@H]3O[C@]3(C)CCC=C(C)CC[C@@H]12`, the Potency is 10 µM (active) in experiment [1], 11.2 µM (active) in experiment [2] and 14.1 µM (active) in [6]. The Potency result in experiment [3], in [4], in experiment [5], in experiment [7] and in experiment [8] was “inactive” in each case. For the same compound, the outcome in [9] and in experiment [10] was inactive.
On to `CC(C)(CO)Cc1cc(C(C)(C)C)c(O)c(C(C)(C)C)c1`, for which, in experiment [1], the Potency was 10 µM (active). Further, the Potency result in experiment [11], in experiment [4], in experiment [5], in experiment [13], in experiment [7] and in experiment [8] was “inactive” throughout. Further, the compound was classed as inactive in experiment [12], in [9] and in [10].
Take `N=C(N)SCCN`: the Potency entry in experiment [11], in experiment [3], in experiment [4], in experiment [5], in [13] and in [6] was “inactive” each time. The Potency entry in [7] and in [8] was “inactive” each time. For the same compound, the call in experiment [9] and in experiment [10] was inactive.
For `NCCNS(=O)(=O)c1cccc2c(Cl)cccc12`, the figures for the Potency in experiment [1] and in experiment [5] were 6.31 µM (active) and 16.5 µM (active), respectively. Besides, the Potency entry in [3], in [4], in experiment [6], in experiment [7] and in experiment [8] was “inactive” throughout. Moreover, the compound was called inactive in experiment [12], in experiment [9] and in experiment [10].
Take `COc1cc2c(CCNC(C)=O)c[nH]c2cc1O`: the Potency entry in [2], in experiment [15], in [11], in [5], in [13] and in [6] was “inactive” throughout. The Potency entry in experiment [7] and in experiment [8] was “inactive” each time. Moreover, the call in experiment [14], in experiment [9], in experiment [16] and in experiment [10] was inactive.
As to `c1ccc2c(c1)CC(N1CCN(c3cccc4c3OCCO4)CC1)C2`, in [1], the Potency is 5.01 µM (active). The Potency entry in experiment [11], in experiment [3], in [4], in experiment [5], in experiment [13] and in [6] was “inactive” in each case. Moreover, the Potency result in experiment [7] and in [8] was “inactive” each time. Also, the compound was called inactive in [9] and in experiment [16].
Consider `Nc1ncnc2c1ncn2C1CCCC1`, for which the Potency entry in experiment [15], in experiment [11], in [4], in [5], in experiment [6] and in [7] was “inactive” in each case. Further, the Potency entry in experiment [8] was “inactive”. Also, the result in [12], in experiment [9], in [16] and in [10] was inactive.
Take `CCCCCCCCCC(=O)NC(CN1CCOCC1)[C@H](O)c1ccccc1` (some centres undefined): the figures for the Potency in experiment [1] and in [2] were 1.58 µM (active) and 8.91 µM (active), respectively. Further, the Potency result in experiment [11], in experiment [7] and in experiment [8] was “inactive” each time. In addition, the outcome in experiment [12], in [9] and in experiment [10] was inactive.
Regarding `CC[C@@H]1Cc2cc(O)ccc2C2=C1c1ccc(O)cc1C[C@H]2CC`, the Potency in experiment [1] was 4.47 µM (active); in [2], 11.2 µM (active). Moreover, the Potency result in experiment [11], in [4], in experiment [5], in experiment [7] and in [8] was “inactive” in each case. Also, the compound was called inactive in experiment [10].
Regarding `C[N+](C)(C)CC=O`, the Potency result in [1], in experiment [2], in experiment [11], in [5], in [13] and in experiment [6] was “inactive” each time. Moreover, the Potency result in [7] and in experiment [8] was “inactive” each time. Also, the compound was classed as inactive in experiment [12], in experiment [9], in experiment [16] and in experiment [10].
For the compound `c1ccc2nc(C3=NCCN3)ccc2c1`, the Potency result in experiment [2], in experiment [15], in experiment [11], in experiment [3], in [4] and in experiment [13] was “inactive” throughout. Also, the Potency entry in experiment [6], in [7] and in [8] was “inactive” throughout. Also, the call in experiment [12], in experiment [9], in [16] and in experiment [10] was inactive.
Take `OC1(c2ccc(Cl)cc2)CCN(Cc2c[nH]c3ccccc23)CC1`: the Potency entry in [15], in experiment [11], in experiment [3], in experiment [4], in [6] and in experiment [7] was “inactive” throughout. For the same compound, the Potency entry in experiment [8] is “inactive”. The call in experiment [12], in experiment [9] and in experiment [10] was inactive.
Regarding `CC(=O)SC1CC2=CC(=O)CC[C@]2(C)C2CC[C@@]3(C)C(CC[C@@]34CCC(=O)O4)C12` (some centres undefined), the compound was classed as inactive in [12], in [9], in [16] and in [10]. Besides, the Potency result in experiment [4], in experiment [5], in [13], in experiment [7] and in experiment [8] was “inactive” each time.
